Assay results: PubChem BioAssay (EPA / NIEHS)
Inconclusive results are not listed. Activity calls are given as the source filed them. How the source made its calls, unless noted: active means hit-call score of the fitted dose curve at least 0.9, where 1 is the maximum; inactive means score below 0.9.

Legend:
[1] = CCTE_Harrill_HTTr_Viability_MCF7: CCTE's 6-hour Cell Viability Assessment for the High-Throughput Transcriptomics (HTTr) Platform, in MCF-7 cells cultured in DMEM + 10% fetal bovine serum, Harrill Lab (AID 2284010)
Procedure, shortened: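 Cells were dosed with chemicals in an eight-point dilution series, imaged 6 hours later for propidium iodide uptake, and the endpoint was analyzed by bidirectional fitting against DMSO as negative control.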

[2] = CCTE_Harrill_HTTr_Apoptosis_MCF7: CCTE's 6-hour Apoptosis Assessment for the High-Throughput Transcriptomics (HTTr) Platform, in MCF-7 cells cultured in DMEM + 10% fetal bovine serum, Harrill Lab (AID 2284011)
Procedure, shortened: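 Read-out: CellEvent Caspase 3/7 Green signal by high content imaging, gain-of-signal indicating apoptosis. MCF-7 cells, DMEM + 10% FBS, eight-point dilution series, 6 h exposure. Curves fitted bidirectionally relative to DMSO negative control.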

[3] = CCTE_Harrill_HTTr_CellCount_MCF7: CCTE's Cell Proliferation Assessment for the High-Throughput Transcriptomics (HTTr) Platform, Harrill Lab (AID 2284012; active means hit-call score of the fitted dose curve at least 0.9, where 1 is the maximum;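 further: count of Hoechst-stained nuclei per well by high-content imaging in MCF-7 cells; cells exposed to compound for six hours; intended direction is loss of nuclei count meaning fewer cells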)
Procedure, shortened: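 Chemicals in eight-point dilution series are added to MCF-7 cells for six hours, nuclei are stained with Hoechst and imaged, and per-well nuclei counts are fitted in both directions relative to DMSO controls.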

Measured: outcome

O=C[C@H](O)[C@@H](O)[C@@H](O)CO
inactive: all assays above
